# Reference: paper PMC7862700, “An all-to-all approach to the identification of sequence-specific readers for epigenetic DNA modifications on cytosine”
# Key:
# Assay in all cases: DAPPL (digital affinity profiling via proximity ligation, sequencing); 10 mM Tris-HCl pH 7.5, 50 mM NaCl, 1 mM DTT, 4% glycerol, room temperature, 30 min; GST-TFs on glutathione beads, 16-mer random dsDNA library, 0.1% formaldehyde crosslink after washing; high values mean tight binding
# Conditions in all cases: protein: recombinant; tags: N-terminal GST; dsDNA, one strand shown
# FLI1 = biological target: T1, FLI1 (Homo sapiens, UniProt Q01543 1-452)
# T1 sequence: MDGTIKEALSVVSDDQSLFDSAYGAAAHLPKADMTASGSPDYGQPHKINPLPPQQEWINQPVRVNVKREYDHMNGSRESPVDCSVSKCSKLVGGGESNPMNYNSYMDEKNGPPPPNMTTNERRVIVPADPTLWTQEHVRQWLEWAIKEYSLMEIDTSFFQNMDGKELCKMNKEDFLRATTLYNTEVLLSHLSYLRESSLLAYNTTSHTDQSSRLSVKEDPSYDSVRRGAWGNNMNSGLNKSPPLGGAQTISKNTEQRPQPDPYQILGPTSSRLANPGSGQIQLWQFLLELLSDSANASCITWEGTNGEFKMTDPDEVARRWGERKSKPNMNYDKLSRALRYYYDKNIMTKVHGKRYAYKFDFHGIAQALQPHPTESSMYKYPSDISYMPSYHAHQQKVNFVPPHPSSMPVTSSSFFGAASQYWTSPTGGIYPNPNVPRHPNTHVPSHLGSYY
# Method in brief: (§1)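 Yeast served to express human transcription factors as GST fusions, which were then captured on glutathione beads and labelled with DNA barcodes. Pooled with a tag-only sample, they were incubated with 200 nmole of a 16-mer random double-stranded DNA library for 30 min at room temperature in Tris/NaCl/DTT/glycerol buffer, washed, crosslinked with 0.1% formaldehyde, ligated by proximity, amplified by PCR and sequenced. Dividing each hexamer's read frequency for a factor by its frequency for the tag-only sample gives the binding signal.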
# ELK1 = biological target: T2, ELK1 (Homo sapiens, UniProt P19419 1-428)
# T2 sequence: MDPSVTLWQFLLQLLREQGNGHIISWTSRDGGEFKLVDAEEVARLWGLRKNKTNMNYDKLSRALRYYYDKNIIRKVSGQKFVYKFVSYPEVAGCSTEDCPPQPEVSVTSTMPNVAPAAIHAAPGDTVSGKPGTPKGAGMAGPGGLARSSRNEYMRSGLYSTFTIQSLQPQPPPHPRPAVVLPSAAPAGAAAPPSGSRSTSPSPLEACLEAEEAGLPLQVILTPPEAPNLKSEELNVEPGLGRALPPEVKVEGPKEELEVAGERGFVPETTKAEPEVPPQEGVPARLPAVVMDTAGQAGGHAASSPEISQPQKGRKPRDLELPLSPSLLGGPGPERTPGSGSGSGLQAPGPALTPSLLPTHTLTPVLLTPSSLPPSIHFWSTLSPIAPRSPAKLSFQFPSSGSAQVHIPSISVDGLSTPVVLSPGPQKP
# Method in brief: as §1
# GABPA = biological target: T3, GABPA (Homo sapiens, UniProt Q06546 1-454)
# T3 sequence: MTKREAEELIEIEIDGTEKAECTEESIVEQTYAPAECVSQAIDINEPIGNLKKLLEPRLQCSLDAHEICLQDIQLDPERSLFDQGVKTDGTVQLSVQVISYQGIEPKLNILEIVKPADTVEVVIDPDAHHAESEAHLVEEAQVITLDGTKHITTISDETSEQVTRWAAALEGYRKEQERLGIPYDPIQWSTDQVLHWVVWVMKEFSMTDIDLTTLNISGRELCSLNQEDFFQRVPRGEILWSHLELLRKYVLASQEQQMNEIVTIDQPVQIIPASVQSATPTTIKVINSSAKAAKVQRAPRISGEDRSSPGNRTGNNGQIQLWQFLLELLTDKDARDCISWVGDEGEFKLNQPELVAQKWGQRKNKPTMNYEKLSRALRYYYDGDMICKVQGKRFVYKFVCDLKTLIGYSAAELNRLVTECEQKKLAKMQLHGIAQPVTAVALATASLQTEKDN
# Method in brief: as §1
# ERG = biological target: T4, ERG (Homo sapiens, UniProt P11308 1-479)
# T4 sequence: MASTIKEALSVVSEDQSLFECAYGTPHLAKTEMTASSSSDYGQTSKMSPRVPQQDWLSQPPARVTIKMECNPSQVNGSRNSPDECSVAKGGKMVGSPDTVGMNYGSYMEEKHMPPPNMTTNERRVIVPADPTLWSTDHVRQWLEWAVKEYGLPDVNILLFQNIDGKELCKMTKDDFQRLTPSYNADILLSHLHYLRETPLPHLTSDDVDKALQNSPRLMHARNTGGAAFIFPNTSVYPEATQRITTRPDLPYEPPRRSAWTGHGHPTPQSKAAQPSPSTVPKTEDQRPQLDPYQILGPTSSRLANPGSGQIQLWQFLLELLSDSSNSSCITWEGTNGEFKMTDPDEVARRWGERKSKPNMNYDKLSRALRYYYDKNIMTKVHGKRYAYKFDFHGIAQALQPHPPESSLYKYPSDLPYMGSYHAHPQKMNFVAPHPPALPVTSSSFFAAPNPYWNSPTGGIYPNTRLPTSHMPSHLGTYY
# Method in brief: as §1
# ELF1 = ELF1 (Homo sapiens, UniProt P32519 1-619)
# Sequence of ELF1 (P32519 whole entry): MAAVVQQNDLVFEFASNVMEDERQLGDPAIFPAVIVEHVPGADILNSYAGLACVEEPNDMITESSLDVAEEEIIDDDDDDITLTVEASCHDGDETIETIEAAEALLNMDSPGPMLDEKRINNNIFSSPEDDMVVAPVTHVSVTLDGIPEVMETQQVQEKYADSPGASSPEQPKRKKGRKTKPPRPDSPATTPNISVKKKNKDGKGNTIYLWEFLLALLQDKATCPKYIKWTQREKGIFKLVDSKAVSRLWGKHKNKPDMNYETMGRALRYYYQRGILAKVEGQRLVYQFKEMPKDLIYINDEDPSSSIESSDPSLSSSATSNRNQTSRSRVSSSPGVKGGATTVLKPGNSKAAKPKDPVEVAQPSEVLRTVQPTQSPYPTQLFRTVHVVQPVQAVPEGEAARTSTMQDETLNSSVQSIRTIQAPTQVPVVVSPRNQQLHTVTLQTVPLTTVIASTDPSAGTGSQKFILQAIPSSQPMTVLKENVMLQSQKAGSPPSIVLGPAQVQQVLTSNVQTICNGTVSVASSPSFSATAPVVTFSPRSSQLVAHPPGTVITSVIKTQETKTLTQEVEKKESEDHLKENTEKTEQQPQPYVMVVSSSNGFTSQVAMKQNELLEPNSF
# Method in brief: as §1
# EHF = biological target: T5, EHF (Homo sapiens, UniProt Q9NZC4 1-300)
# T5 sequence: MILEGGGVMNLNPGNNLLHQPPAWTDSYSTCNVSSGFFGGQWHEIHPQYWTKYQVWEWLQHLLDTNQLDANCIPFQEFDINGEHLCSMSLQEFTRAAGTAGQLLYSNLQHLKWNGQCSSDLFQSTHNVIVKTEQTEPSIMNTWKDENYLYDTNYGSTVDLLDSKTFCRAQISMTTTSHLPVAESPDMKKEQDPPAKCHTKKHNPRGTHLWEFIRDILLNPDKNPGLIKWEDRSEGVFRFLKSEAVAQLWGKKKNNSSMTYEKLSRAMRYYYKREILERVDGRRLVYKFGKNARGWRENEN
# Method in brief: as §1
# SPIB = SPIB (Homo sapiens, UniProt Q01892 1-262)
# Sequence of SPIB (Q01892 whole entry): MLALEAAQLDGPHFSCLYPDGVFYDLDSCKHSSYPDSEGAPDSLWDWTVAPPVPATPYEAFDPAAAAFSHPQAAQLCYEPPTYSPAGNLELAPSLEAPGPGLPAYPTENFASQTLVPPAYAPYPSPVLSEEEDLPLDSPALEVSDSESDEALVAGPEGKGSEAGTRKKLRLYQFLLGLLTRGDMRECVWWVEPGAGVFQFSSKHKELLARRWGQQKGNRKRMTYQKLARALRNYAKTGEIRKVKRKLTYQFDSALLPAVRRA
# Method in brief: as §1
# ELK3 = biological target: T6, ELK3 (Homo sapiens, UniProt P41970 1-407)
# T6 sequence: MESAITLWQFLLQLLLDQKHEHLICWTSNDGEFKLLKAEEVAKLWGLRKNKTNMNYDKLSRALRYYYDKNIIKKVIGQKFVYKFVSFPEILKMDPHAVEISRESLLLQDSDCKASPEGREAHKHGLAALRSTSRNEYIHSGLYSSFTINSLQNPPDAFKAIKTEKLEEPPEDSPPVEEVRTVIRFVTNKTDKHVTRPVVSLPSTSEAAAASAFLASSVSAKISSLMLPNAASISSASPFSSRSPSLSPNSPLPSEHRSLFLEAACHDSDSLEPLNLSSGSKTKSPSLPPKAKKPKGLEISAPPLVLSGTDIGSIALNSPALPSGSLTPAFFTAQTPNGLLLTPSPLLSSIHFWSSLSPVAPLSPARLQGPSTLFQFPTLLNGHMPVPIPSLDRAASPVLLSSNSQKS
# Method in brief: as §1
# SPIC = biological target: T7, SPIC (Homo sapiens, UniProt Q8N5J4 1-248)
# T7 sequence: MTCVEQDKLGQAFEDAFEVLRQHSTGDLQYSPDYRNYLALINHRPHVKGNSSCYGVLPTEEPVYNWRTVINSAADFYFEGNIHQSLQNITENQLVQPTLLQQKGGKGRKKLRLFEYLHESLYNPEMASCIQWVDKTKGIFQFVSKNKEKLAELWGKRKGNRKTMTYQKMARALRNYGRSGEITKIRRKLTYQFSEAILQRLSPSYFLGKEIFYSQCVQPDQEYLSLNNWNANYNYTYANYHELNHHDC
# Method in brief: as §1
# ELF4 = ELF4 (Homo sapiens, UniProt Q99607 1-663)
# Sequence of ELF4 (Q99607 whole entry): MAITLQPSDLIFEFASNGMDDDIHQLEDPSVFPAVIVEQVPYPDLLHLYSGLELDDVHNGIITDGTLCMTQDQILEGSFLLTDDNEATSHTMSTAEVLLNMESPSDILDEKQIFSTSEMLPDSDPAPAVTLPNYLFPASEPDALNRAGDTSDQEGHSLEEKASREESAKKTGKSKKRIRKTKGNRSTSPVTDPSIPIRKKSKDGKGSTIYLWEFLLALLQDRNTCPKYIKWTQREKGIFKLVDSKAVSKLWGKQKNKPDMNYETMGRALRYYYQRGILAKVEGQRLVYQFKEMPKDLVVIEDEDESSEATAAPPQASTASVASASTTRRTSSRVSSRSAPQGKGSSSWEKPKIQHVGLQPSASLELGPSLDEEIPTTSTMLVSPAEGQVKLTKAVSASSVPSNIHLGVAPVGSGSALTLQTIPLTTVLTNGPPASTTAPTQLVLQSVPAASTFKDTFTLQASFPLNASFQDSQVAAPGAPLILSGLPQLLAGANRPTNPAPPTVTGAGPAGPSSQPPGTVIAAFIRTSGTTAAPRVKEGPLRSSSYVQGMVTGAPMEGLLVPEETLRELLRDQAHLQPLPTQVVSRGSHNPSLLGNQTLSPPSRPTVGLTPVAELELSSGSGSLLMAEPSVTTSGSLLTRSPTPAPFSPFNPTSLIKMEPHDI
# Method in brief: as §1
# ELK4 = biological target: T8, ELK4 (Homo sapiens, UniProt P28324-2 1-405)
# T8 sequence: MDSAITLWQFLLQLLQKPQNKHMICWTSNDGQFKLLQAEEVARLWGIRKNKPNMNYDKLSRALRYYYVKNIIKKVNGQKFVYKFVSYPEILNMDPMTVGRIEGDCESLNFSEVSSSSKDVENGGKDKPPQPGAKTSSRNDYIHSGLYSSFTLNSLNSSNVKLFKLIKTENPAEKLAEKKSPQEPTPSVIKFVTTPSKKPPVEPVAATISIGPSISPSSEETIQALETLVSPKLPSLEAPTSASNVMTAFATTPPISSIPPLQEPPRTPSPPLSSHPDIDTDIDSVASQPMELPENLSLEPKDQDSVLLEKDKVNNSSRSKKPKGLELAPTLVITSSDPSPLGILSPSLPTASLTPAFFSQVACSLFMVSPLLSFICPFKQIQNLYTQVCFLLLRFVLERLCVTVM
# Method in brief: as §1
# ETV2 = biological target: T9, ETV2 (Homo sapiens, UniProt O00321 1-342)
# T9 sequence: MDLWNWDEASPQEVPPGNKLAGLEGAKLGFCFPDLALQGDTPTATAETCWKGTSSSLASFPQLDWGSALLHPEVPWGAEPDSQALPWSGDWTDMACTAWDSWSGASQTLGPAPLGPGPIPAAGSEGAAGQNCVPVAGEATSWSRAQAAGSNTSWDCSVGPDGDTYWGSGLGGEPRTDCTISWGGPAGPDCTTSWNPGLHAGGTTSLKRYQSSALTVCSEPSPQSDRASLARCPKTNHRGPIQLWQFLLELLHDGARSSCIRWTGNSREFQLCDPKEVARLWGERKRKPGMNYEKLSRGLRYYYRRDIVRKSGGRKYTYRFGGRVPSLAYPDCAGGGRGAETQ
# Method in brief: as §1
# ELF3 = biological target: T10, ELF3 (Homo sapiens, UniProt P78545 1-371)
# T10 sequence: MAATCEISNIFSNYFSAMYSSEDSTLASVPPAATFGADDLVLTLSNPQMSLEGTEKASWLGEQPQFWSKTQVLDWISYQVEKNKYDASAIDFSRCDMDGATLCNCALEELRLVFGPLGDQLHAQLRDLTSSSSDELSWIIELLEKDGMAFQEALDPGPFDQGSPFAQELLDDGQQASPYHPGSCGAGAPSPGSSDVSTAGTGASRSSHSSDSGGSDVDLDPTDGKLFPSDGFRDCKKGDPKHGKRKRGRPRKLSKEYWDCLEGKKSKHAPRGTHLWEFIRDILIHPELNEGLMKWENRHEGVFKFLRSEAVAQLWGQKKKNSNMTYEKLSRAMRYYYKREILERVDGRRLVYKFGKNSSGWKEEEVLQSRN
# Method in brief: as §1
# ETV1 = ETV1 (Homo sapiens, UniProt P50549 1-477)
# Sequence of ETV1 (P50549 whole entry): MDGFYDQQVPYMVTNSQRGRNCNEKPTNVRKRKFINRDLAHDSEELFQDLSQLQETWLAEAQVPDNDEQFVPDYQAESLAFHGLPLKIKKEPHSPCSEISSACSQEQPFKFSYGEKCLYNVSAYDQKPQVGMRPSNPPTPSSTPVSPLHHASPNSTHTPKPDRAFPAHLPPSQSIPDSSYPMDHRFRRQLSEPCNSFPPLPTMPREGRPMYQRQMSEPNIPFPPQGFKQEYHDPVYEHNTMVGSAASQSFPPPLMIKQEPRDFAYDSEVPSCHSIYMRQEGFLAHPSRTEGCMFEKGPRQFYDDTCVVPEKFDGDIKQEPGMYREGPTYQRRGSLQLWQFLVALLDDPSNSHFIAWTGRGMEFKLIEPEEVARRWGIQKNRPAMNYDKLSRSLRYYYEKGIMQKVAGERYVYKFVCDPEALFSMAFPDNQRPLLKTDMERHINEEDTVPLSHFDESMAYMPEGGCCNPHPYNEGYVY
# Method in brief: as §1
# ERF = biological target: T11, ERF (Homo sapiens, UniProt P50548 1-548)
# T11 sequence: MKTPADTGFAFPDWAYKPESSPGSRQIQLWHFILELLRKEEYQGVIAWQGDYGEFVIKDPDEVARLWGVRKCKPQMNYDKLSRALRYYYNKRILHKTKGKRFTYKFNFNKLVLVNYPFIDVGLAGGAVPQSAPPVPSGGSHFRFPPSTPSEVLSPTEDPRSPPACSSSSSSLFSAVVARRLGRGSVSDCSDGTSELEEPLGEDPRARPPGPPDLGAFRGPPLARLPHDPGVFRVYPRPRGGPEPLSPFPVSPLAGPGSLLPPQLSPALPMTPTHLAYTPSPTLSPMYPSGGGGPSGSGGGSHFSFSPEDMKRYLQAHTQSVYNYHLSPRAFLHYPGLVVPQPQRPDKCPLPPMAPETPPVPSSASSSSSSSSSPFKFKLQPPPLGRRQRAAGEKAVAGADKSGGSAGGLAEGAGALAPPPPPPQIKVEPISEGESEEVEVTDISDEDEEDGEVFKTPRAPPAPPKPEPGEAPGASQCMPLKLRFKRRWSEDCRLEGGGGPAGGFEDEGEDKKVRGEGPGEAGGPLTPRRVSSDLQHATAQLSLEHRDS
# Method in brief: as §1
# ETV7 = biological target: T12, ETV7 (Homo sapiens, UniProt Q9Y603 1-341)
# T12 sequence: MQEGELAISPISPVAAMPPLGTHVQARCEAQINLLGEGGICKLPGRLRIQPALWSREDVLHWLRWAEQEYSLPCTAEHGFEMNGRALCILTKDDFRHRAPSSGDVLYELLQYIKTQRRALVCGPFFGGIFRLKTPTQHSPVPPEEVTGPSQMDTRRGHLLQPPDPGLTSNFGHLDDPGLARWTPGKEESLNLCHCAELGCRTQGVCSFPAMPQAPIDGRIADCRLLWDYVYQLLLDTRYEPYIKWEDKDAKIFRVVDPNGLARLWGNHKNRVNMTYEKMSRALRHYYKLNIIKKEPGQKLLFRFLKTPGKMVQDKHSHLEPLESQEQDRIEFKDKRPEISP
# Method in brief: as §1
# ETV3 = biological target: T13, ETV3 (Homo sapiens, UniProt P41162-2 1-143)
# T13 sequence: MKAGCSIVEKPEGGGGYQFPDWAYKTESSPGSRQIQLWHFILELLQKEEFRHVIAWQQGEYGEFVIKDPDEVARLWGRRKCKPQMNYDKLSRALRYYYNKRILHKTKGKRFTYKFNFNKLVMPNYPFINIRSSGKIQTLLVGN
# Method in brief: as §1
# ETV6 = ETV6 (Homo sapiens, UniProt P41212 1-452)
# Sequence of ETV6 (P41212 whole entry): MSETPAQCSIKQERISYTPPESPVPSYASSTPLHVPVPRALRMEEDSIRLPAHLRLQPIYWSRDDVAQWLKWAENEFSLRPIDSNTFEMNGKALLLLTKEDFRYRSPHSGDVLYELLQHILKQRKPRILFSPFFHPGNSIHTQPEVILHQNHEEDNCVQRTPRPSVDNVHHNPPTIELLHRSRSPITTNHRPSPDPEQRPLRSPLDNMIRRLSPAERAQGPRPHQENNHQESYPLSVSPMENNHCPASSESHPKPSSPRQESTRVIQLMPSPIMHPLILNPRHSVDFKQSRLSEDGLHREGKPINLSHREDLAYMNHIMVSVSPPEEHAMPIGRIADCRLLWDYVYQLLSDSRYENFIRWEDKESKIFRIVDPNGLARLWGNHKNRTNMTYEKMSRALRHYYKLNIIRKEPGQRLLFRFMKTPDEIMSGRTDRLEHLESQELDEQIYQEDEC
# Method in brief: as §1
sequence,measurement,setting,value
GCACCT,binding signal,FLI1,"1.07 fold enrichment (6-mer frequency, TF over GST control)"
same,binding signal,ELK1,"1.01 fold enrichment (6-mer frequency, TF over GST control)"
same,binding signal,GABPA,"1.12 fold enrichment (6-mer frequency, TF over GST control)"
same,binding signal,ERG,"1.07 fold enrichment (6-mer frequency, TF over GST control)"
same,binding signal,ELF1,"1.16 fold enrichment (6-mer frequency, TF over GST control)"
same,binding signal,EHF,"1.18 fold enrichment (6-mer frequency, TF over GST control)"
same,binding signal,SPIB,"1.13 fold enrichment (6-mer frequency, TF over GST control)"
same,binding signal,ELK3,"1.05 fold enrichment (6-mer frequency, TF over GST control)"
same,binding signal,SPIC,"1 fold enrichment (6-mer frequency, TF over GST control)"
same,binding signal,ELF4,"1.13 fold enrichment (6-mer frequency, TF over GST control)"
same,binding signal,ELK4,"1.16 fold enrichment (6-mer frequency, TF over GST control)"
same,binding signal,ETV2,"1.25 fold enrichment (6-mer frequency, TF over GST control)"
same,binding signal,ELF3,"1.06 fold enrichment (6-mer frequency, TF over GST control)"
same,binding signal,ETV1,"1.1 fold enrichment (6-mer frequency, TF over GST control)"
same,binding signal,ERF,"1.29 fold enrichment (6-mer frequency, TF over GST control)"
same,binding signal,ETV7,"1.11 fold enrichment (6-mer frequency, TF over GST control)"
same,binding signal,ETV3,"1.13 fold enrichment (6-mer frequency, TF over GST control)"
same,binding signal,ETV6,"1.12 fold enrichment (6-mer frequency, TF over GST control)"
